# Data taken from article PMC11062922 (Nature Chemical Biology, 2023).
# Where two headings read alike, the source gives them in different places.
# What was measured:
# Design in all cases: species or system human, MV4-11 + K-562 + COLO205 + SK-N-BE2 + OVCAR-8
# CDK16 = settings: read-out: apparent Kd; compound concentrations:100 nM and 1000 nM (sheet 'Samples'); n = 1
# CLK4 = settings: read-out: apparent Kd, n = 1
# CSNK2A1;CSNK2A3 = settings: read-out: apparent Kd; compound concentrations:100 nM and 1000 nM (sheet 'Samples'); n = 1
# CSNK2A2 = settings: read-out: apparent Kd, n = 1
# GSK3A = settings: read-out: apparent Kd; compound concentrations:100 nM and 1000 nM (sheet 'Samples'); n = 1
# MELK = settings: read-out: apparent Kd; compound concentrations:100 nM and 1000 nM (sheet 'Samples'); n = 1
# MYLK3 = settings: read-out: apparent Kd; compound concentrations:100 nM and 1000 nM (sheet 'Samples'); n = 1
# NUAK1 = settings: read-out: apparent Kd; compound concentrations:100 nM and 1000 nM (sheet 'Samples'); n = 1
# PRKAG1 = settings: read-out: apparent Kd; compound concentrations:100 nM and 1000 nM (sheet 'Samples'); n = 1
# CDC42 = settings: read-out: apparent Kd, n = 1
# EGFR = settings: read-out: apparent Kd; compound concentrations: 100 nM and 1000 nM (sheet 'Samples'), CATDS: 0.71685181489177596; n = 1
# ERBB3 = settings: read-out: apparent Kd; compound concentrations: 100 nM and 1000 nM (sheet 'Samples'), CATDS: 0.132982955491593; n = 1
# NNT = settings: read-out: apparent Kd; compound concentrations: 100 nM and 1000 nM (sheet 'Samples'), CATDS: 0.11921325436386; n = 1
# RAB5C = settings: read-out: apparent Kd, n = 1
# RIPK2 = settings: read-out: apparent Kd; compound concentrations: 100 nM and 1000 nM (sheet 'Samples'), CATDS: 0.27482887705752401; n = 1
# CDK2 = settings: read-out: apparent Kd; compound concentrations: 100 nM and 1000 nM (sheet 'Samples'), CATDS: 0.44900253923849898; n = 1
# CDK6 = settings: read-out: apparent Kd; compound concentrations: 100 nM and 1000 nM (sheet 'Samples'), CATDS: 0.29293356798223702; n = 1
# CLK1 = settings: read-out: apparent Kd; compound concentrations: 100 nM and 1000 nM (sheet 'Samples'), CATDS: 4.7124029654616303E-2; n = 1
# COX5A = settings: read-out: apparent Kd; compound concentrations: 100 nM and 1000 nM (sheet 'Samples'), CATDS: 4.3023154041585097E-2; n = 1
# CSNK1D = settings: read-out: apparent Kd; compound concentrations: 100 nM and 1000 nM (sheet 'Samples'), CATDS: 4.2260690384559901E-2; n = 1
# CSNK1E = settings: read-out: apparent Kd; compound concentrations: 100 nM and 1000 nM (sheet 'Samples'), CATDS: 3.6484131745227702E-2; n = 1
# EIF2AK1 = settings: read-out: apparent Kd; compound concentrations: 100 nM and 1000 nM (sheet 'Samples'), CATDS: 4.9510201878617897E-2; n = 1
# GAK = settings: read-out: apparent Kd; compound concentrations: 100 nM and 1000 nM (sheet 'Samples'), CATDS: 0.41748311116987502; n = 1
# IGF1R = settings: read-out: apparent Kd; compound concentrations: 100 nM and 1000 nM (sheet 'Samples'), CATDS: 4.75175381268634E-2; n = 1
# INSR = settings: read-out: apparent Kd; compound concentrations: 100 nM and 1000 nM (sheet 'Samples'), CATDS: 6.6437205793840798E-2; n = 1
# MAPK10 = settings: read-out: apparent Kd; compound concentrations: 100 nM and 1000 nM (sheet 'Samples'), CATDS: 0.17405984899870899; n = 1
# MAPK8 = settings: read-out: apparent Kd; compound concentrations: 100 nM and 1000 nM (sheet 'Samples'), CATDS: 0.110364514010045; n = 1
# MAPK9 = settings: read-out: apparent Kd; compound concentrations: 100 nM and 1000 nM (sheet 'Samples'), CATDS: 6.3911773548267894E-2; n = 1
# NQO2 = settings: read-out: apparent Kd; compound concentrations: 100 nM and 1000 nM (sheet 'Samples'), CATDS: 4.0166930587455497E-2; n = 1
# PSMC4 = settings: read-out: apparent Kd; compound concentrations: 100 nM and 1000 nM (sheet 'Samples'), CATDS: 4.1025682332982399E-2; n = 1
# PTK2B = settings: read-out: apparent Kd; compound concentrations: 100 nM and 1000 nM (sheet 'Samples'), CATDS: 7.7838120070478606E-2; n = 1
# TNK1 = settings: read-out: apparent Kd; compound concentrations: 100 nM and 1000 nM (sheet 'Samples'), CATDS: 8.1062749446302901E-2; n = 1
# TTK = settings: read-out: apparent Kd; compound concentrations: 100 nM and 1000 nM (sheet 'Samples'), CATDS: 5.00246606430578E-2; n = 1
# PIK3CB = settings: read-out: apparent Kd; compound concentrations:100 nM and 1000 nM (sheet 'Samples'); n = 1
# [1] = compound concentrations:100 nM and 1000 nM (sheet 'Samples')
compound,measurement,setting,value
NS(=O)(=O)c1ccc(N/N=C2\C(=O)Nc3ccc(C(=O)NCCc4c[nH]cn4)cc32)cc1 [GW300660X],potency estimated from few doses,CDK16,1010 nM
same,potency estimated from few doses,CLK4; [1],1230 nM
same,potency estimated from few doses,CSNK2A1;CSNK2A3,2310 nM
same,potency estimated from few doses,CSNK2A2; [1],1970 nM
same,potency estimated from few doses,GSK3A,1220 nM
same,potency estimated from few doses,MELK,2180 nM
same,potency estimated from few doses,MYLK3,735 nM
same,potency estimated from few doses,NUAK1,1450 nM
same,potency estimated from few doses,PRKAG1,1480 nM
CN(C)c1cc2c(Nc3ccc4nc(Cc5ccccc5)[nH]c4c3)ncnc2cn1 [GW301888X],potency estimated from few doses,"CDC42; compound concentrations: 100 nM and 1000 nM (sheet 'Samples'), CATDS: 0.115085372614253",1800 nM
same,potency estimated from few doses,EGFR,19.1 nM
same,potency estimated from few doses,ERBB3,1030 nM
same,potency estimated from few doses,NNT,1550 nM
same,potency estimated from few doses,"RAB5C; compound concentrations: 100 nM and 1000 nM (sheet 'Samples'), CATDS: 0.157008240219803",599 nM
same,potency estimated from few doses,RIPK2,133 nM
Cl.NS(=O)(=O)c1ccc(N/N=C2\C(=O)Nc3cccc(CCc4ccncc4)c32)cc1 [GW352430A],potency estimated from few doses,CDK2,936 nM
same,potency estimated from few doses,CDK6,2160 nM
same,potency estimated from few doses,"CSNK2A2; compound concentrations: 100 nM and 1000 nM (sheet 'Samples'), CATDS: 0.29769898154006003",2070 nM
CCCN1CCCC(c2ccc(Nc3nc(Nc4cc(F)ccc4C(N)=O)c4cc[nH]c4n3)c(OC)c2)C1 (stereo not drawn) [GSK1173862A],potency estimated from few doses,"CDC42; compound concentrations: 100 nM and 1000 nM (sheet 'Samples'), CATDS: 4.3032630224219597E-2",1230 nM
same,potency estimated from few doses,CLK1,927 nM
same,potency estimated from few doses,"CLK4; compound concentrations: 100 nM and 1000 nM (sheet 'Samples'), CATDS: 4.6212544182609797E-2",982 nM
same,potency estimated from few doses,COX5A,1230 nM
same,potency estimated from few doses,CSNK1D,1310 nM
same,potency estimated from few doses,CSNK1E,2340 nM
same,potency estimated from few doses,EIF2AK1,805 nM
same,potency estimated from few doses,GAK,17.6 nM
same,potency estimated from few doses,IGF1R,905 nM
same,potency estimated from few doses,INSR,391 nM
same,potency estimated from few doses,MAPK10,65.2 nM
same,potency estimated from few doses,MAPK8,143 nM
same,potency estimated from few doses,MAPK9,427 nM
same,potency estimated from few doses,NQO2,1570 nM
same,potency estimated from few doses,PSMC4,1450 nM
same,potency estimated from few doses,PTK2B,280 nM
same,potency estimated from few doses,TNK1,257 nM
same,potency estimated from few doses,TTK,783 nM
O=c1cc(N2CCOCC2)nc2n(Cc3cccc(C(F)(F)F)c3)ccn12 [GSK2297543A],potency estimated from few doses,CDC42; [1],1400 nM
same,potency estimated from few doses,PIK3CB,274 nM
same,potency estimated from few doses,RAB5C; [1],976 nM
